Reference: the supplement of paper PMC4709259
Counter-ions that a name gives are not always drawn. ± gives the standard deviation.

system: Jurkat; test: mean cell size (FSC-A) relative to DMSO control (fraction of control); higher = larger cells; details: 48 h
Outline: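 Jurkat cells seeded at 600 cells/µl were incubated 1 h, then exposed for 48h to the Enzo Screen-Well FDA Approved Drug Library v2.0 at 25µM in 0.9% (v/v) final DMSO. Drugs that cut counts below 20% of controls were diluted 10-fold and retested, down to 25nM. Cell count and mean cell size (forward scatter area) were read on an Accuri C6 flow cytometer, relative to solvent-only controls. Plates held 6-12 controls; values are means of 3 biological replicates.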

Structure (SMILES) | mean cell size
O=C(O[C@H]1C[C@H]2CC[C@@H](C1)[N+]21CCCC1)C(O)(c1ccccc1)c1ccccc1 [Trospium Chloride] (concentration: 25 µM) | 1.07 ± 0.049
C=CCN1CC[C@]23c4c5ccc(O)c4O[C@H]2C(=O)CC[C@@]3(O)[C@H]1C5 [Naloxone·HCl] (concentration: 25 µM) | 0.947 ± 0.018
C[C@]12CC[C@@H]3c4ccc(OC(=O)N(CCCl)CCCl)cc4CC[C@H]3[C@@H]1CC[C@@H]2OP(=O)(O)O [Estramustine Phosphate·Na] (concentration: 25 µM) | 0.958 ± 0.045
CC(NC(C)(C)C)C(=O)c1cccc(Cl)c1 (stereo not drawn) [Bupropion] (concentration: 25 µM) | 0.935 ± 0.011
O=C(O)CCCc1ccc(N(CCCl)CCCl)cc1 [Chlorambucil] (concentration: 250 nM) | 0.945 ± 0.019
CN1C(=O)C(O)N=C(c2ccccc2)c2cc(Cl)ccc21 (stereo not drawn) [Temazepam] (concentration: 25 µM) | 0.805 ± 0.037
C=CCN1C[C@H](C(=O)N(CCCN(C)C)C(=O)NCC)C[C@@H]2c3cccc4[nH]cc(c34)C[C@H]21 [Cabergoline] (concentration: 25 µM) | 0.889 ± 0.02
O=P1(NCCCl)OCCCN1CCCl (stereo not drawn) [Ifosfamide] (concentration: 25 µM) | 0.938 ± 0.026
CN(C)[C@@H]1C(=O)C(C(N)=O)=C(O)[C@@]2(O)C(=O)C3=C(O)c4c(O)cccc4[C@@](C)(O)[C@H]3[C@H](O)[C@@H]12 [Oxytetracycline·HCl] (concentration: 25 µM) | 0.894 ± 0.014
Cc1nnc2n1-c1ccc(Cl)cc1C(c1ccccc1Cl)=NC2 [Triazolam] (concentration: 25 µM) | 0.935 ± 0.05
CC(C)C[C@H](CN)CC(=O)O [Pregabalin] (concentration: 25 µM) | 1.03 ± 0.02
CC1(C)C(C=C(Cl)Cl)C1C(=O)OCc1cccc(Oc2ccccc2)c1 (stereo not drawn) [Permethrin] (concentration: 25 µM) | 1.03 ± 0.068
Cl[C@H]1[C@H](Cl)[C@@H](Cl)[C@@H](Cl)[C@H](Cl)[C@H]1Cl [Lindane] (concentration: 25 µM) | 0.981 ± 0.037
O=C1CN=C(c2ccccc2Cl)c2cc([N+](=O)[O-])ccc2N1 [Clonazepam] (concentration: 25 µM) | 1.02 ± 0.06
CN(C)[C@@H]1C(=O)C(C(N)=O)=C(O)[C@@]2(O)C(=O)C3=C(O)c4c(O)cccc4[C@@](C)(O)[C@H]3C[C@@H]12 [Tetracycline] (concentration: 25 µM) | 0.998 ± 0.064
CC(=O)O[C@H]1C[C@@H]2CC[C@@H]3[C@H](CC[C@@]4(C)[C@H]3C[C@H]([N+]3(C)CCCCC3)[C@@H]4OC(C)=O)[C@@]2(C)C[C@@H]1[N+]1(C)CCCCC1 [Pancuronium·2Br] (concentration: 25 µM) | 0.963 ± 0.015
C=C1C[C@@H]2[C@H](CC[C@]3(C)C(=O)CC[C@@H]23)[C@@]2(C)C=CC(=O)C=C12 [Exemestane] (concentration: 25 µM) | 0.914 ± 0.029

Structure (SMILES) | mean cell size
C#CCN(C)[C@H](C)Cc1ccccc1 [Selegiline·HCl] (concentration: 25 µM) | 0.9392 ± 0.0074
CCOC(=O)c1cncn1[C@H](C)c1ccccc1 [Etomidate] (concentration: 25 µM) | 1.04 ± 0.049
CCCC(C)(COC(N)=O)COC(N)=O [Meprobamate (Schedule Iv)] (concentration: 25 µM) | 1.08 ± 0.036
CN1[C@@H]2C[C@@H](OC(=O)[C@H](CO)c3ccccc3)C[C@H]1[C@@H]1O[C@@H]12 [Scopolamine·HBr] (concentration: 25 µM) | 1 ± 0.061
CN(C)C(=O)Oc1ccc[n+](C)c1 [Pyridostigmine Bromide] (concentration: 25 µM) | 0.986 ± 0.027
Nc1ccncc1 [Dalfampridine (4-Aminopyridine)] (concentration: 25 µM) | 0.999 ± 0.044
COc1cc([C@@H]2c3cc4c(cc3[C@H](O)[C@H]3COC(=O)[C@H]23)OCO4)cc(OC)c1OC [Podofilox] (concentration: 25 nM) | 0.863 ± 0.026
CCCCCCC(=O)O[C@H]1CC[C@H]2[C@@H]3CCC4=CC(=O)CC[C@]4(C)[C@H]3CC[C@]12C [Testosterone Enanthate] (concentration: 25 µM) | 0.954 ± 0.047
O=C1CC[C@@]2(O)[C@H]3Cc4ccc(O)c5c4[C@@]2(CCN3CC2CC2)[C@H]1O5 [Naltrexone·HCl] (concentration: 2.5 µM) | 0.985 ± 0.049
Cc1c(N)nc(C(CC(N)=O)NCC(N)C(N)=O)nc1C(=O)NC(C(=O)NC(C)C(O)C(C)C(=O)NC(C(=O)NCCc1nc(-c2nc(C(=O)NCCC[S+](C)C)cs2)cs1)C(C)O)C(O[C@@H]1O[C@@H](CO)[C@@H](O)[C@H](O)[C@@H]1O[C@H]1O[C@H](CO)[C@@H](O)[C@H](OC(N)=O)[C@@H]1O)c1cnc[nH]1 (stereo partly drawn) [Bleomycin Sulfate] (concentration: 2.5 µM) | 1.33 ± 0.048
CN1C[C@H](C(=O)N[C@]2(C)O[C@@]3(O)[C@@H]4CCCN4C(=O)[C@H](Cc4ccccc4)N3C2=O)C=C2c3cccc4[nH]cc(c34)C[C@H]21 [Ergotamine Tartrate] (concentration: 25 µM) | 1.07 ± 0.054
CN1C(=O)CN=C(c2ccccc2)c2cc(Cl)ccc21 [Diazepam] (concentration: 25 µM) | 0.911 ± 0.048
CN1C[C@H](C(=O)N[C@]2(C)O[C@@]3(O)[C@@H]4CCCN4C(=O)[C@H](Cc4ccccc4)N3C2=O)C[C@@H]2c3cccc4[nH]cc(c34)C[C@H]21 [Dihydroergotamine Mesylate] (concentration: 25 µM) | 1 ± 0.027
C[N+]1(C)CCCC(OC(=O)C(O)(c2ccccc2)c2ccccc2)C1 (stereo not drawn) [Mepenzolate Bromide] (concentration: 25 µM) | 0.91 ± 0.039
C[N+]1(C)[C@@H]2CC(OC(=O)[C@H](CO)c3ccccc3)C[C@H]1[C@@H]1O[C@@H]12 (stereo partly drawn) [Methscopolamine Bromide ((-)-Scopolamine Methyl Bromide)] (concentration: 25 µM) | 1.05 ± 0.046
COc1ccc2c(c1)[C@]13CCCC[C@@H]1[C@H](C2)N(C)CC3 [Dextromethorphan] (concentration: 25 µM) | 0.936 ± 0.022
